Assay results from PubChem BioAssay.
Active and inactive are the calls of the source.

Columns and labels:
[1] = binders of probe aFSTL3 on microarray, primary screen, stem cell growth factor project, biochemical, small-molecule microarray, fluorescence 635/667 (AID 1064); conditions: higher = more signal;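 note: measures binding of the biotinylated anti-FSTL3 antibody to printed compounds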
[2] = binders from COS7 lysate, DM2A8 probe, primary screen, torsin A project, cell lysate, small-molecule microarray, fluorescence 635/667 (AID 1065); conditions: higher = more signal, COS7 lysate expressing mutant human TOR1A
[3] = binders of probe aFGF2 on microarray, primary screen, stem cell growth factor project, biochemical, small-molecule microarray, fluorescence 635/667 (AID 1067); conditions: higher = more signal;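 note: measures binding of biotinylated aFGF2 protein to printed compounds on slides; z-score merges feature fluorescence and signal-to-noise across triplicate slides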
[4] = binders of probe aFGF10 on microarray, primary screen, stem cell growth factor project, biochemical, small-molecule microarray, fluorescence 635/667 (AID 1071); conditions: higher = more signal;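 note: score merges 667 nm spot intensity and signal to noise from triplicate slides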
[5] = molecular target: Neurogenic locus notch homolog protein 2 (Homo sapiens) (UniProt Q04721); test: Notch2 binders on small-molecule microarrays, primary screen, biochemical, small-molecule microarray, 635 nm fluorescence, stem cell growth factors (AID 1073); conditions: Notch2 binding, higher = more signal
[6] = molecular target: Pro-neuregulin-1, membrane-bound isoform (Homo sapiens) (UniProt Q02297); test: NRG1 binders on small-molecule microarrays, primary screen, psychiatric disease protein project, biochemical, small-molecule microarray, fluorescence 635/667 (AID 1075); conditions: NRG1 binding, 635 nm fluorescence, higher = more signal;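 note: score combines 667 nm spot fluorescence with signal to noise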
[7] = system: Neuregulin-1 EGF-like domain; test: binders of neuregulin-1 EGF-like domain, primary screen, biochemical, small-molecule microarray, 635 nm fluorescence (AID 1081); conditions: small-molecule microarray binding, higher = more signal;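 note: binding of the protein to compounds printed on small-molecule microarray slides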
[8] = FRG1 promoter luciferase signal modulators, primary screen, FRG1 inhibition for FSHD, cell-based, C2C12 myotubes, firefly/Renilla luciferase, luminescence (AID 1084); conditions: higher = more signal, called active from +8 up or from −8 down
[9] = binders of probe aFST on microarray, primary screen, stem cell growth factor project, biochemical, small-molecule microarray, fluorescence 635/667 (AID 1086); conditions: higher = more signal;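 note: score merges 667 nm fluorescence with signal-to-noise of each printed compound spot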
[10] = binders of probe aHhip on microarray, primary screen, stem cell growth factor project, biochemical, small-molecule microarray, fluorescence 635/667 (AID 1087); conditions: higher = more signal;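 note: score merges spot fluorescence at 667nm with spot signal to noise ratio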
[11] = system: PRMT1 (protein arginine N-methyltransferase 1); test: PRMT1 binders on small-molecule microarrays, primary screen, biochemical, small-molecule microarray, 635 nm fluorescence (AID 1088); conditions: small-molecule microarray binding, higher = more signal;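 note: binding of Prmt1 protein to compounds spotted on small-molecule microarray slides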
[12] = yeast growth modulation, basal conditions, primary screen, YJM789 clinical isolate, OD600, 24 h (AID 1089);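 note: growth of clinical yeast isolate S. cerevisiae YJM 789 seeded 1000 cells per well; test concentration not given here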; conditions: S. cerevisiae YJM789 growth, higher = more signal, called active from +8 up or from −8 down
[13] = fission yeast growth modulation, primary screen, strain 972, OD600, 24 h, no modulator (AID 1090);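 note: basal condition with compound alone and no growth modifier present; test concentration not given here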; conditions: S. pombe 972 growth, higher = more signal, called active from +8 up or from −8 down
[14] = S. cerevisiae growth modulation with rapamycin, primary screen, strain BY4716, OD600, 96 h (AID 1091); conditions: higher = more signal, called active from +8 up or from −8 down; note: test concentration not given here
[15] = molecular target: Torsin-1A-interacting protein 2 (Homo sapiens) (UniProt Q8NFQ8); test: LULL1 binders on small-molecule microarray, primary screen, cell lysate, human LULL1 lysate, 635/667 nm fluorescence (AID 1092); conditions: hLULL1 lysate binding, 635 nm fluorescence, higher = more signal;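 note: probe is lysate of COS7 cells overexpressing human LULL1; score merges per-feature 667 nm fluorescence with signal-to-noise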
[16] = E. coli growth modulation, two-sided OD650, primary screen, E. coli filamentation project, strain DRC41, 24 h (AID 1093); conditions: OD650, 24 h, higher = more signal, called active from +8 up or from −8 down;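 note: MC1000 strain lacking acrAB efflux and sulA so SOS filamentation is blocked; test concentration not given here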
[17] = small-molecule microarray binders of probe aLefty2, primary screen, biochemical, biotinylated probe, 635/667 nm fluorescence (AID 1094); conditions: higher = more signal;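 note: score merges spot fluorescence near 667 nm with spot signal-to-noise ratio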
[18] = system: Noggin (protein binding on small-molecule microarray); test: Noggin binders on small-molecule microarray, primary screen, biochemical, 635/667 nm fluorescence (AID 1095); conditions: 635 nm fluorescence, higher = more signal;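 note: score merges 667 nm feature fluorescence with signal to noise over triplicate slides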
[19] = molecular target: Neurogenic locus notch homolog protein 3 (Homo sapiens) (UniProt Q9UM47); test: NOTCH3 binders on small-molecule microarray, primary screen, biochemical, 635/667 nm fluorescence (AID 1096); conditions: NOTCH3 binding, 635 nm fluorescence, higher = more signal
[20] = small-molecule microarray binders of probe aEGFR, primary screen, biochemical, biotinylated probe, 635/667 nm fluorescence (AID 1097); conditions: higher = more signal;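 note: probe is a biotinylated anti-EGFR antibody binding compounds printed on slides; score combines fluorescence near 667 nm and signal to noise of each spot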

Chain of Neurogenic locus notch homolog protein 3 (Homo sapiens) (Q9UM47 whole entry, looked up): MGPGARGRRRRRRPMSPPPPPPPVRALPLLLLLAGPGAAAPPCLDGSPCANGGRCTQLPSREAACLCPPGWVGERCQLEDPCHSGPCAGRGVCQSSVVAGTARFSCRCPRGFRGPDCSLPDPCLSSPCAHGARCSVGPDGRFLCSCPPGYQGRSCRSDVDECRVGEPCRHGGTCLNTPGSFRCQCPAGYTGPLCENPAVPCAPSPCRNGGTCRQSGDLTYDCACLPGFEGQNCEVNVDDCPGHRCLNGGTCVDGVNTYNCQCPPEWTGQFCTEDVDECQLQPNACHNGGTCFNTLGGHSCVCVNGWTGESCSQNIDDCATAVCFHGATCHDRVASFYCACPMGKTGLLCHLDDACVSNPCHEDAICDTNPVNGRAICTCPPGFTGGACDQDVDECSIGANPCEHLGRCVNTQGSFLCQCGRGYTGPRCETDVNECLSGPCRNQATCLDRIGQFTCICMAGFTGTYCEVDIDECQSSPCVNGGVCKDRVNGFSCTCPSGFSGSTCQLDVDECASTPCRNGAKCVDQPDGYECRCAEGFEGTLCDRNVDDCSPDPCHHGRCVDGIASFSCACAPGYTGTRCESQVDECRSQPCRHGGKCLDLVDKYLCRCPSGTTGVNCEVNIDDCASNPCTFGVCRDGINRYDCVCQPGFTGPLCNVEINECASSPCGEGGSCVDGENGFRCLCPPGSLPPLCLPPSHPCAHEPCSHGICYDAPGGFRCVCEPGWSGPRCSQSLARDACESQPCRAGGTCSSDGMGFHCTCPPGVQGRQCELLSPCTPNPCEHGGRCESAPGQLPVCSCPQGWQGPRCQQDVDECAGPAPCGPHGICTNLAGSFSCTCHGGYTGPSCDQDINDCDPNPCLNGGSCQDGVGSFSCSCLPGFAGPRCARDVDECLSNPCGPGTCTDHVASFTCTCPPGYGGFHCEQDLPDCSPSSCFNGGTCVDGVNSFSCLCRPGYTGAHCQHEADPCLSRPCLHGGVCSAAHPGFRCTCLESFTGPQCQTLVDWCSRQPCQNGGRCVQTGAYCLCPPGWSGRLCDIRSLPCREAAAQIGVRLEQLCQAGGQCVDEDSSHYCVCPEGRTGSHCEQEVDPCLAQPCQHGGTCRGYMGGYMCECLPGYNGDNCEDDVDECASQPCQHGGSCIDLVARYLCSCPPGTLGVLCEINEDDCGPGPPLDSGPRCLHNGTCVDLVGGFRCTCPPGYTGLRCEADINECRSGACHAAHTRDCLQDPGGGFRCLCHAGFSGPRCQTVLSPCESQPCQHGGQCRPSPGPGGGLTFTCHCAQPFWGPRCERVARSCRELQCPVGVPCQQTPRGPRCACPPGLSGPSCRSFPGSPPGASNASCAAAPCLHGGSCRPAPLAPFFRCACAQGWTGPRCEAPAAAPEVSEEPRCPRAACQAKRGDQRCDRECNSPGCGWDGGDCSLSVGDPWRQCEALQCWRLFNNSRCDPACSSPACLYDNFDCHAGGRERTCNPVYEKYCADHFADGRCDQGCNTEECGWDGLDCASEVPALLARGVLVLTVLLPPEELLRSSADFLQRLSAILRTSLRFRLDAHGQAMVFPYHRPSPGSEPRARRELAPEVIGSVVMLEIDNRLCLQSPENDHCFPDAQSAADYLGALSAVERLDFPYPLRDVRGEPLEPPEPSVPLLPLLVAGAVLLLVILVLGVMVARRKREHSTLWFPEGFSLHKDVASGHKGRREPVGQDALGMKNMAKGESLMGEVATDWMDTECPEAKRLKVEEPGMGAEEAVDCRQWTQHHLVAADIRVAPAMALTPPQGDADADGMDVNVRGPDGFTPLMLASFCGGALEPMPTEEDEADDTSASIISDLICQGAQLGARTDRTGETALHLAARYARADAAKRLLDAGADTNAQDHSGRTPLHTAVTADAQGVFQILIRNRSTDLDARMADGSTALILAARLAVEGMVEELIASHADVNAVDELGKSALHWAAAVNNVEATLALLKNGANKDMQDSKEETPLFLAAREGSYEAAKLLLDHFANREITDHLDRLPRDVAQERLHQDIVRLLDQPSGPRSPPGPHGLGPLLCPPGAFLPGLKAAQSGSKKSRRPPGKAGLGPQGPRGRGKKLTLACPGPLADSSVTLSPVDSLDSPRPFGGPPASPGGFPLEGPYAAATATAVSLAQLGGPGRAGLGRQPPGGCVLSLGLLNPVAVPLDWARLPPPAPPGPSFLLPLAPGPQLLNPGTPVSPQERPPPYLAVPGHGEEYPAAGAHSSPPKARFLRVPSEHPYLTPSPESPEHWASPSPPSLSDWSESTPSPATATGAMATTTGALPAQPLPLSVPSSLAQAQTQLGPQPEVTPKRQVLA
Chain of Torsin-1A-interacting protein 2 (Homo sapiens) (Q8NFQ8 whole entry, looked up): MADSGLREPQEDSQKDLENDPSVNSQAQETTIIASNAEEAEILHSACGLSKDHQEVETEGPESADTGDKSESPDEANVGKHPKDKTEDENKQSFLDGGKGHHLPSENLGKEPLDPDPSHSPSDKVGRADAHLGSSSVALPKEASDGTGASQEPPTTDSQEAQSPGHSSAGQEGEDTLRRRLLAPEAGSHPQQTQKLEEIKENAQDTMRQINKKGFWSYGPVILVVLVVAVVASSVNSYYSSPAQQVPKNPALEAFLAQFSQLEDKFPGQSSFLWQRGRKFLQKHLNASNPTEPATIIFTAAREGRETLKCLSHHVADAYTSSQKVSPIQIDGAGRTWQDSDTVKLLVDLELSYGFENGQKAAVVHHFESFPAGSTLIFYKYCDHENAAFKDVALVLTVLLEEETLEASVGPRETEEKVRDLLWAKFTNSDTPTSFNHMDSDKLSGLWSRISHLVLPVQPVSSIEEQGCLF
Chain of Pro-neuregulin-1, membrane-bound isoform (Homo sapiens) (Q02297 whole entry, looked up, the tested form may be a part, canonical isoform): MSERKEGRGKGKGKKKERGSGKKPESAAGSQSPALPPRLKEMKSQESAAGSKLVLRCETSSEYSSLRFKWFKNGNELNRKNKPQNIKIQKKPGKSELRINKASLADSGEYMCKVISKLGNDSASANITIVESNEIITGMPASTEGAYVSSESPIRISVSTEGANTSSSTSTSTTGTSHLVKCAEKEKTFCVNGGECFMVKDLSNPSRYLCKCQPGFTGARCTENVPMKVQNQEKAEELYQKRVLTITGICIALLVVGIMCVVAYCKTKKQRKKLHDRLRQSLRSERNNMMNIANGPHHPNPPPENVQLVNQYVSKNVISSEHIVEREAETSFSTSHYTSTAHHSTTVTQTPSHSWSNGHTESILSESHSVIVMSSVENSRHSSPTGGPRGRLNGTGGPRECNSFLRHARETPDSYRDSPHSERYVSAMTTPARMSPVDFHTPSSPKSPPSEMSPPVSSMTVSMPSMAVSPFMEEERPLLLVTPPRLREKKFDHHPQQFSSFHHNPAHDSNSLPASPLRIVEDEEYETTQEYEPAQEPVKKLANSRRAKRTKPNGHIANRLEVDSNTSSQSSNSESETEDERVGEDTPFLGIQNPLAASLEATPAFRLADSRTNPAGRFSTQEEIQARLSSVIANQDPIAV

C=C[C@H](C)[C@@H](OC(=O)Nc1ccc(SC)cc1)c1ccc(O)c2ccccc12
composite z-score [1]: -0.151 | composite z-score [2]: 0.152 | composite z-score [3]: 0.0111 | composite z-score [4]: 0.358 | composite z-score [5]: 0.68 | composite z-score [6]: 0.423 | composite z-score [7]: 1.43 | z-score [8]: 5.42 (inactive) | composite z-score [9]: 0.455 | composite z-score [10]: -0.0994 | composite z-score [11]: 1.28 | z-score [12]: -24.3 (active) | z-score [13]: -20.7 (active) | z-score [14]: -1.88 (inactive) | composite z-score [15]: 1.89 | z-score [16]: 1.22 (inactive) | composite z-score [17]: -0.0159 | composite z-score [18]: 0.936 | composite z-score [19]: 1.11 | composite z-score [20]: 0.137

COc1ccc(C(O)C2C=CC3C(=O)N(C)C(=O)C3N2N(c2ccccc2)c2ccccc2)c2ccccc12 (stereo not given)
composite z-score [1]: 0.249 | composite z-score [2]: 0.643 | composite z-score [3]: 0.0346 | composite z-score [4]: 0.412 | composite z-score [5]: 0.295 | composite z-score [6]: 0.85 | composite z-score [7]: 0.894 | z-score [8]: -0.14 (inactive) | composite z-score [9]: 0.284 | composite z-score [10]: 0.576 | composite z-score [11]: 0.474 | z-score [12]: 0.388 (inactive) | z-score [13]: 0.954 (inactive) | z-score [14]: 0.375 (inactive) | composite z-score [15]: -0.124 | z-score [16]: -1.27 (inactive) | composite z-score [17]: 0.242 | composite z-score [18]: 0.575 | composite z-score [19]: 0.563 | composite z-score [20]: -0.0283

Cc1ccc(S(=O)(=O)N2C[C@@H](C(=O)O)[C@H](Sc3ccccc3)C[C@H]2c2ccccc2)cc1
composite z-score [1]: 0.265 | composite z-score [2]: 0.57 | composite z-score [3]: 0.172 | composite z-score [4]: 1.15 | composite z-score [5]: 1.61 | composite z-score [6]: 1.3 | composite z-score [7]: 1.12 | z-score [8]: -2.97 (inactive) | composite z-score [9]: 1.56 | composite z-score [10]: -0.34 | composite z-score [11]: 1.55 | z-score [12]: -0.552 (inactive) | z-score [13]: 0.972 (inactive) | z-score [14]: -0.727 (inactive) | composite z-score [15]: 3.41 | z-score [16]: -0.385 (inactive) | composite z-score [17]: 0.237 | composite z-score [18]: 0.228 | composite z-score [19]: 0.988 | composite z-score [20]: 0.0478

NC(=O)[C@@H]1[C@H]2C(=O)O[C@H](c3ccccc3)[C@H](c3ccccc3)N2[C@H](c2ccc(O)cc2)[C@@]12C(=O)Nc1ccc(C#CC3=CCCCC3)cc12
composite z-score [1]: -0.542 | composite z-score [2]: 0.103 | composite z-score [3]: -0.222 | composite z-score [4]: 0.604 | composite z-score [5]: -0.173 | composite z-score [6]: 1.68 | composite z-score [7]: 1.15 | z-score [8]: 0.009 (inactive) | composite z-score [9]: -0.21 | composite z-score [10]: -0.357 | composite z-score [11]: 1.55 | z-score [12]: 1.98 (inactive) | z-score [13]: 1.4 (inactive) | z-score [14]: 2.74 (inactive) | composite z-score [15]: 3.22 | z-score [16]: -0.716 (inactive) | composite z-score [17]: -0.21 | composite z-score [18]: 0.87 | composite z-score [19]: 1.11 | composite z-score [20]: -0.176

O=C1C2C=CC(C(O)c3c(F)cccc3Cl)N(Nc3ccccc3F)C2C(=O)N1c1ccccc1 (stereo not given)
composite z-score [1]: 0.472 | composite z-score [2]: 0.374 | composite z-score [3]: 0.11 | composite z-score [4]: 0.574 | composite z-score [5]: 1.65 | composite z-score [6]: 1.37 | composite z-score [7]: 1.15 | z-score [8]: -3.2 (inactive) | composite z-score [9]: 1.04 | composite z-score [10]: 0.113 | composite z-score [11]: 0.0998 | z-score [12]: 0.232 (inactive) | z-score [13]: 1.03 (inactive) | z-score [14]: 0.722 (inactive) | composite z-score [15]: 2.98 | z-score [16]: -0.744 (inactive) | composite z-score [17]: 0.17 | composite z-score [18]: 0.0424 | composite z-score [19]: 1.05 | composite z-score [20]: 0.196

CC(C)[Si](C#CCCCC#N)(O[C@H](c1ccccc1)c1cn(Cc2cccc(Cl)c2)nn1)C(C)C
composite z-score [1]: -0.37 | composite z-score [2]: 0.558 | composite z-score [3]: -0.104 | composite z-score [4]: 0.689 | composite z-score [5]: 0.799 | composite z-score [6]: -0.0808 | composite z-score [7]: 0.603 | z-score [8]: -1.04 (inactive) | composite z-score [9]: 0.624 | composite z-score [10]: 0.136 | composite z-score [11]: 1.52 | z-score [12]: -0.135 (inactive) | z-score [13]: -0.483 (inactive) | z-score [14]: -3.21 (inactive) | composite z-score [15]: 1.42 | z-score [16]: 1.79 (inactive) | composite z-score [17]: 0.0322 | composite z-score [18]: 0.342 | composite z-score [19]: 1.13 | composite z-score [20]: 0.0363

Cc1ccc(C2C3C(=O)CC4C(=O)N(c5ccccc5)C(=O)C4C3CN2S(=O)(=O)c2ccc(C)cc2)cc1 (stereo not given)
composite z-score [1]: 0.469 | composite z-score [2]: 0.204 | composite z-score [3]: 0.292 | composite z-score [4]: 0.59 | composite z-score [5]: 1.57 | composite z-score [6]: 1.25 | composite z-score [7]: 1.32 | z-score [8]: 0.0035 (inactive) | composite z-score [9]: 1.58 | composite z-score [10]: 0.365 | composite z-score [11]: 1.32 | z-score [12]: 0.799 (inactive) | z-score [13]: 0.499 (inactive) | z-score [14]: 1.45 (inactive) | composite z-score [15]: 2.93 | z-score [16]: 0.0125 (inactive) | composite z-score [17]: 0.571 | composite z-score [18]: 0.0835 | composite z-score [19]: 1.12 | composite z-score [20]: 0.786

COc1ccc([C@H]2C[C@H]3C(I)=C[C@@H]2C(=O)[C@]32CO2)cc1
composite z-score [1]: -0.434 | composite z-score [2]: 0.241 | composite z-score [3]: -0.12 | composite z-score [4]: 0.17 | composite z-score [5]: 0.0021 | composite z-score [6]: -0.645 | composite z-score [7]: -0.571 | z-score [8]: 2.29 (inactive) | composite z-score [9]: 0.169 | composite z-score [10]: -0.0237 | composite z-score [11]: -0.639 | z-score [12]: -1.61 (inactive) | z-score [13]: -15.3 (active) | z-score [14]: -1.79 (inactive) | composite z-score [15]: -0.83 | z-score [16]: 1.6 (inactive) | composite z-score [17]: -0.161 | composite z-score [18]: 0.387 | composite z-score [19]: 0.816 | composite z-score [20]: -0.135

O=C1NC(=O)C2C1C=CC(C(O)c1ccc(I)cc1)N2Nc1ccc(Cl)cc1Cl (stereo not given)
composite z-score [1]: 0.256 | composite z-score [2]: -0.396 | composite z-score [3]: -0.0085 | composite z-score [4]: 0.29 | composite z-score [5]: 1.43 | composite z-score [6]: 1.49 | composite z-score [7]: 0.991 | z-score [8]: -0.526 (inactive) | composite z-score [9]: 0.794 | composite z-score [10]: -0.321 | composite z-score [11]: 0.265 | z-score [12]: -9.39 (active) | z-score [13]: -5.52 (inactive) | z-score [14]: -0.806 (inactive) | composite z-score [15]: 2.64 | z-score [16]: -1.3 (inactive) | composite z-score [17]: 0.162 | composite z-score [18]: -0.0422 | composite z-score [19]: 0.925 | composite z-score [20]: -0.0953
